Source: PubChem
Hedgehog inh: blocks Sonic Hedgehog signaling; Shh-LIGHT2 Gli-luciferase reporter, 30 h; inhibition, % (test concentration not listed); hit rate 2.1% among 22,000; AID 2313;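 active = mean inhibition across valid replicates above about 65%, limit read from the data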;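 note: pathway switched on by Shh-conditioned medium diluted 1 in 25 in low serum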
MITF inh: inhibitors of MITF | AID 2240 | hit rate 0.28% among 37,000 | TRPM1 promoter luciferase, luminescence, 24 h | inhibition, % (concentration not given with the values); in the data active = inhibition above about 85%;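 note: human melanocyte line stably carrying TRPM1 promoter luciferase reporter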
Starred values were filed as active, the others as inactive; . = no result shown; ! = not confirmed by another sample. This is one part of a sample in which hits are shown more often than they occur.

SMILES	Hedgehog inh	MITF inh
CC[C@@]1(O)C(=O)OCc2c1cc1n(c2=O)Cc2cc3c(O)cccc3nc2-1	68*	66
CC1=CC2OC3[C@H](O)C[C@@](C)([C@]34CO4)[C@@]2(CO)[C@H](O)C1=O (stereo not given in full)	40	72
COc1ccc2c3c1O[C@H]1[C@@H](O)CC=C4[C@@H](C2)N(C)CC[C@]431	-37	-8
COc1ccc(OC)c(NC(=S)NCCc2cnc[nH]2)c1	.	-11
Cc1cc(OCC(=O)N(C)C)c2c3c(c(=O)oc2c1)CCCC3	.	-4
COC[C@H]([C@@H](O)[C@@H](O)C(=O)NCC[C@@H](C)c1nc(/C=C/C[C@H]2OC3(C[C@H](O)[C@H]2C)OC([C@@H](C[C@@H](O)[C@@H](C)[C@@H](O)[C@@H](C)/C=C(C)/C(C)=C/C=C/C(C)=C\C#N)OC)[C@@H](OP(=O)(O)O)C3(C)C)co1)N(C)C (stereo not given in full)	105*	65
C=CC(C)(C)[C@]12C=C(OC)C(=O)N3/C(=C/c4cnc[nH]4)C(=O)N[C@@]31N(OC)c1ccccc12	-4	11
CC1=CC(=O)C2=C(C)C[C@H](O)[C@@H]3[C@H](OC(=O)[C@@H]3C)[C@@H]12	-18	.
CN(CC(=O)Nc1ccc(Cl)cc1C(=O)c1ccccc1)S(=O)(=O)c1ccc(Cl)cc1	.	11
CN[C@@H]1C[C@@]2(C)O[C@@H]([C@@H]1OC)n1c3ccccc3c3c4c(c5c6ccccc6n2c5c31)C(=O)NC4	103*	101*
CC1(C)C(C(=O)Nc2nccs2)C1(C)C	-30	-3
CC[C@@]12CCCN3CC[C@]4(c5cccc(OC)c5N(C(C)=O)[C@@H]4CC1)[C@H]32	-9	-2
O=C(CC[N+](=O)[O-])OC[C@H]1O[C@@H](O)[C@H](OC(=O)CC[N+](=O)[O-])[C@@H](OC(=O)CC[N+](=O)[O-])[C@@H]1OC(=O)CC[N+](=O)[O-]	41	9
COc1ccc2c(c1OC)C(=O)O[C@H]2[C@@H]1c2cc3c(cc2CCN1C)OCO3	-39	10
CCn1cnc2c(Nc3cccc(Cl)c3)nc(N[C@@H]3CCCC[C@@H]3N)nc21	73*	51
C[C@@H]1CC([C@H](O)CC2CC(=O)NC(=O)C2)C(=O)[C@@H](C)C1 (stereo not given in full)	68*	55
Nc1ccc(CCN2CCN(c3cccc(C(F)(F)F)c3)CC2)cc1	42	7
Cc1cc(OC(=O)c2cccs2)c2c3c(c(=O)oc2c1)CCC3	-9	-8
CCc1nc2ccccc2c(=O)n1-c1ccccc1Cl	-32	25
CN1Cc2c(ccc3c2OCO3)C2C(O)Cc3cc4c(cc3C21)OCO4 (stereo not given)	82*	23
c1ccc2c(c1)[nH]c1cnccc12	21	2
CC1=NCCc2c1[nH]c1cc(O)ccc21	80*!	1
COc1ccc(CC2C(=O)OCC2Cc2ccc3c(c2)OCO3)cc1OC (stereo not given)	12	7
COc1ccc2c(c1)[C@]13CCCC[C@H]1[C@H](C2)N(C)CC3	20	6
CC1=CC2/C=C(\C)CCC(O)C(O)/C=C/C(=O)C23C(=O)NC(CC(C)C)C3C1C (stereo not given)	71*	89*
SMILES	Hedgehog inh	MITF inh
CC(C)c1cc2c(cc1O)[C@@]1(C)C[C@@H](O)CC(C)(C)C1CC2 (stereo not given in full)	-21	-4
COc1ccc(C[C@H]2NC[C@H](O)[C@H]2OC(C)=O)cc1	107*	104*
CCC(C)(O)C(=O)O[C@H]1C(=O)O[C@@H]2C[C@H]3C(C)=CC(=O)[C@@H](O)[C@]3(C)[C@H]3[C@@]4(O)OC[C@]32[C@@H]1[C@@H](C)[C@H]4O (stereo not given in full)	67*	92*
N#CC(C#N)=Cc1cc(O)c(O)c(O)c1	42	-10
CNc1ccc2oc(C[C@@H]3OC4(CC[C@@H]3C)O[C@H](C(C)C(=O)c3ccc[nH]3)[C@H](C)C[C@H]4C)nc2c1C(=O)O (stereo not given in full)	104*	105*
CC1(C)C(C(=O)Nc2ccc(S(=O)(=O)c3ccc(NC(=O)C4C(C)(C)C4(C)C)cc3)cc2)C1(C)C	-20	-9
C=C(CO)C(=O)O[C@H]1CC(=C)[C@@H]2C[C@H](O)C(=C)[C@@H]2[C@H]2OC(=O)C(=C)[C@@H]21	90*	-45
CO[C@H]1[C@H](O)[C@H](O[C@H]2CC[C@]3(C)C4CC[C@]5(C)[C@H](C6=CC(=O)OC6)CC[C@]5(O)C4CC[C@@H]3C2)O[C@@H](C)[C@@H]1O[C@@H]1O[C@H](CO[C@@H]2O[C@H](CO)[C@@H](O)[C@H](O)[C@H]2O)[C@@H](O)[C@H](O)[C@H]1O (stereo not given in full)	-5	31
CC(C)(C)c1nc2ccccc2c(=O)n1-c1ccc(F)cc1F	1	2
C/C=C\C(=O)O[C@@H]1C[C@H]2O[C@@H]3C=C(C)C(=O)C[C@]3(C)[C@]1(C)[C@]21CO1	65*	92*
OC[C@H]1O[C@@H](n2cnc3cc(Cl)c(Cl)cc32)C(O)[C@H]1O (stereo not given in full)	39	-22
Cc1ccc(S(=O)(=O)N2CCCCC2)cc1C(=O)Oc1cccc2cccnc12	-14	-28
C/C=C(/C)C(=O)O[C@H]1C(C)=C2[C@H]([C@@H]1OC(=O)CCCCC)[C@@](C)(OC(C)=O)C[C@H](OC(=O)CCC)[C@@]1(O)[C@H]2OC(=O)[C@@]1(C)O	105*	69
C[C@@H]1O[C@@H](O[C@H]2[C@H](O)[C@@H](O)[C@H](O[C@@H]3C=C4CC[C@@H]5C(CC[C@]6(C)[C@@H](c7ccc(=O)oc7)CC[C@]56O)[C@@]4(C)CC3)O[C@@H]2CO)[C@H](O)[C@H](O)[C@H]1O (stereo not given in full)	-7	51
CCOC(=O)C1C2c3ccccc3C(c3ccccc32)C1C(=O)OCC (stereo not given)	-36	22
O=c1c2ccccc2nc(CSc2ncnc3ccccc23)n1-c1ccccc1F	.	71
COc1ccc2c3c([nH]c2c1)C(C)=NCC3	-16	12
CC(C)(C)c1cc(C=C(C#N)C#N)cc(Br)c1O	88*	78
CC(C)(CN)CNc1ccc([N+](=O)[O-])c2cccnc12	.	20
CCCCn1c(=O)c(C(=O)NCc2ccccn2)c(O)c2ccccc21	.	32
CCOC(=O)C1=NN(c2ccc(C)cc2)C2c3cccc4cccc(c34)C12 (stereo not given)	.	-62
C[C@@H]1Cc2c(Cl)cc(C(=O)N[C@@H](Cc3ccccc3)C(=O)O)c(O)c2C(=O)O1	78*	.
FC(F)(F)c1ccc2c(c1)N(CCCN1CCN(CCCl)CC1)c1ccccc1S2	66*	18
Cc1ccc(NC(=O)c2cccc(OC(=O)N(C)c3ccccc3)c2)cc1C	76*	5
CC(C)N(C(=O)SCC(Cl)=C(Cl)Cl)C(C)C	-6	7
